Screening results as filed in PubChem.
POLK inh = qHTS for Inhibitors of Polymerase Kappa; DNA polymerase kappa (Homo sapiens), Q9UBT6; purified Pol kappa, fluorescent DNA synthesis assay, 10 min; Potency, µM (series often up to 107 µM), for the others: top-dose activity, negative = inhibition, hits mostly inhibitors; 400,000 tested, 0.53% active; note: % is set by controls: 0 for no effect and ±100 for the full control effect
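10 nM Pol kappa was preincubated with compounds for 15 min at room temperature. Reaction started with 50 nM (final) substrate. Fluorescence read kinetically at 0 and 10 min.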
POLI inh = qHTS for Inhibitors of Polymerase Iota | Pol iota fluorescent replication assay, 10 min | DNA polymerase iota (Homo sapiens), Q9UNA4 | Potency, µM (highest dose often 115 µM), for inactives: top-dose activity, negative = inhibition, usual class: inhibitors | 390,000 tested, 1% active
Target sequence (Q9UNA4 whole entry, looked up): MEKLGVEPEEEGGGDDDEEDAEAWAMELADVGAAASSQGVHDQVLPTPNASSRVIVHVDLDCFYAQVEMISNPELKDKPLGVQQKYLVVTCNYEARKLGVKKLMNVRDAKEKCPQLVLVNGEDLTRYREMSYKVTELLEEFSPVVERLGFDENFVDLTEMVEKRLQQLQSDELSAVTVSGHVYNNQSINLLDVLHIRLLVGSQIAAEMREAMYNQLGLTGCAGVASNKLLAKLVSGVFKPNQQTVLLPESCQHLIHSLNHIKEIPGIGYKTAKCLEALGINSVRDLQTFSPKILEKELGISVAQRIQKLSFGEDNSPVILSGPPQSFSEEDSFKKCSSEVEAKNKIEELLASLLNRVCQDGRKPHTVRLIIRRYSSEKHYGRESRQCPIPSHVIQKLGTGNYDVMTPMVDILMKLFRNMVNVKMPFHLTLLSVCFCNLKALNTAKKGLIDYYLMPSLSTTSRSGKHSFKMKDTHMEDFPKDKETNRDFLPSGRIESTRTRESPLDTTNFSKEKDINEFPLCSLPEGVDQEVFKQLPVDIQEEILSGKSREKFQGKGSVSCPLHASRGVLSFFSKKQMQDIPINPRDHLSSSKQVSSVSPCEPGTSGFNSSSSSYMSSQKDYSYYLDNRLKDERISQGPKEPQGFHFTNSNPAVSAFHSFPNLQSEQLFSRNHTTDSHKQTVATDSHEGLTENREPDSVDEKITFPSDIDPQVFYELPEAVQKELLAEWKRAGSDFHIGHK
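Fluorescent replication assay read twice, at 0 min and 10 min after adding 50 nM (final) substrate. Enzyme (10 nM) and compounds were first incubated 15 min at room temperature; enzyme-free buffer wells were negative controls.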
POLB inh = qHTS Assay for Inhibitors of DNA Polymerase Beta. Potency, µM (highest dose often 114 µM), for inactives: top-dose activity change, negative = inhibition, most hits filed as inhibitors. P06746. 340,000 tested, 1.3% active. Pol beta primer extension/strand displacement, fluorescence kinetic; note: % is set by controls: 0 for no effect and ±100 for the full control effect
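10 nM enzyme + cpd, 15 min RT; start with substrate 50 nM final; read 0 min and after 10 min RT. Corrected, normalized data; 4-parameter Hill curve fit.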
FEN1 inhibitor = qHTS Assay for the Inhibitors of Human Flap endonuclease 1 (FEN1); Recombinant FEN1 flap cleavage, fluorescence, 15 min; Potency, µM (doses to about 114 µM), for the others: at the top dose activity change, negative = inhibition, hits mostly inhibitors; 390,000 tested, 0.35% active; note: % is set by controls: 0 for no effect and ±100 for the full control effect; nearly all actives have a fitted effect of over 65% in size
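Recombinant FEN1 (10 nM) was preincubated with pin-transferred compounds for 15 min at room temperature, then flap DNA substrate (50 nM final) was added. Plates were read at 0 and 15 min, and normalized concentration–response data were fitted to a four-parameter Hill equation.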
POLH inh = qHTS for Inhibitors of Polymerase Eta; Potency, µM (titrated, usually from 114 µM), for inactives: at the top dose activity change, negative = inhibition, hits mostly inhibitors; recombinant Pol eta, fluorescent DNA replication assay; 390,000 tested, 1.2% active; AID 588591, 2011; note: % is set by controls: 0 for no effect and ±100 for the full control effect
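Pol eta at 10 nM preincubated with compounds 15 min at room temperature; reaction started with fluorescent substrate (50 nM final) and read kinetically at 0 and 10 min.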
TDP1 block = qHTS Assay for Inhibitors of Tyrosyl-DNA Phosphodiesterase (TDP1); recombinant TDP1, AlphaScreen DNA substrate cleavage; Tyrosyl-DNA phosphodiesterase 1 (Homo sapiens), Q9NUW8; Potency, µM (series often up to 130 µM), without a hit: at the highest dose activity change, negative = inhibition, most hits filed as inhibitors; 350,000 tested, 0.28% active; note: % is set by controls: 0 for no effect and ±100 for the full control effect; nearly all actives have a fitted effect of over 40% in size
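Recombinant human Tdp1 (E. coli-expressed, 1 nM final) preincubated with compounds 15 min at room temperature, then 5'-biotin/3'-phosphotyrosine-FITC DNA substrate (15 nM final) added for 5 min. AlphaScreen beads (10 ug/ml final) added 10 min; cleavage lowers signal.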
* = called active by the depositor; u = inconclusive; x = not tested or not shown; [ ] = dose if it differs, or a comment. The list is not random: actives were taken first. Their share in the collection is about 2.4%. Calls come from the whole dose curve; as a rule, active = well fitted curve in the direction sought with a large enough effect; inconclusive = small, poorly fitted or top-dose-only effect, or another doubt; inactive = no such curve, though single readings can be large; an effect the other way counts as inactive or inconclusive. Potency is the fitted concentration of half-maximal effect.

SMILES	POLK inh	POLI inh	POLB inh	FEN1 inhibitor	POLH inh	TDP1 block
COc1cc(OC)c(NS(=O)(=O)c2cc(-c3cnc(C4CC4)o3)ccc2C)cc1Cl	-9%[60.1 µM]	u	-1%	5%	-7%	9%
Cl/C=C/Cl	x	x	x	x	x	10%
CCCCN1C(=O)/C(=C/c2ccc(N(C)C)cc2)C(=O)N(Cc2ccco2)C1=O	25µM*	u	22µM*	u	40µM*	6%
CCOc1ccc(N2C(=O)/C(=C\c3cccs3)C(=O)NC2=S)cc1	-9%	18µM*	u	u	-15%	4%
CCn1c(=S)sc2c(=O)[nH]c(SCC(=O)Nc3cc(OC)ccc3OC)nc21	-17%	u	0%	-9%	50µM*	5%
COc1ccc(OC)c(C(O)C(C)N)c1 (stereo not drawn)	-8%[60.1 µM]	21%	11%	2%	-14%	3%
CCCCN1C(=O)/C(=C\c2ccco2)C(=O)N(CCc2ccccc2)C1=O	25µM*	u	8.9µM*	56µM*	40µM*	11%
COC(=O)C(O)(c1ccc(NC(=O)c2ccccc2)cc1)C(F)(F)F (stereo not drawn)	-2%	28%	1%	16%	-25%	x
NCC(O)c1cc(O)c(O)cc1F (stereo not drawn)	u	28µM*	-12%[57.1 µM]	-32%	-11%	x
O=c1[nH]c(=O)n(Cc2ccco2)c(O)c1C=NCCN1CCOCC1	-24%	u	8%	3%	10µM*	3%
Cc1ccc(Cl)cc1Nc1nn2c(=O)c3ccc(C(=O)NCc4cccs4)cc3nc2s1	-6%[60.1 µM]	u	8.9µM*	-19%	u	-10%
COc1cc2c(cc1OC)-c1c(OC)c(OC)c(OC)c3ccnc(c13)C2=O	-19%	u	-14%	10µM*	-11%	0%
COc1cc2c(cc1O)[C@@H]1Cc3ccc(OC)c(O)c3CN1CC2	-5%	10µM*	x	u	u	x
COc1cc2c(cc1O)C[C@H]1c3c(cc(O)c(OC)c3-2)CCN1C	-7%	9%	x	-25%	-6%	2%[21 µM]
C=C1CC[C@H](O)C/C1=C/C=C1\CCC[C@]2(C)[C@@H]([C@H](C)CCCC(C)C)CC[C@@H]12	u	x	x	x	x	14%
N#CC(C#N)=NNc1ccc(OC(F)(F)F)cc1	u	x	x	x	x	22%
COP(=O)(OC)/C(C=O)=N/Nc1ccc([N+](=O)[O-])cc1	0%	36%	22µM*	-4%	-1%	6%
O=c1[nH]c(=O)n(Cc2ccco2)c(O)c1C=NCc1ccco1	-28%	40µM*	u	-22%	89µM*	-4%
COc1cc(C=C(C#N)C#N)cc(O)c1O	x	u	-11%[57.1 µM]	x	11µM*	17%[56.1 µM]
COc1ccc(N2C(=O)/C(=C/c3ccc(OC)c(OC)c3)C(=O)NC2=S)cc1	-2%	u	11%	1%	3%	x
Cc1ccc(OP(=O)(Oc2ccc(C)cc2)Oc2ccc(C)cc2)cc1	x	x	x	x	x	-10%
CNS(=O)(=O)c1ccc(-c2ccc(C=C3C(=O)NC(=O)NC3=O)o2)cc1	3%	22µM*	u	u	-8%	x
CCCCCCCC/C=C\CCCCCCCC(=O)OC[C@@H](COP(O)(O)=S)OC	17µM*	x	x	x	x	x
